According to PubChem BioAssay (EPA / NIEHS):
Values joined by “and” are separate entries in the source; they are usually repeats but may differ in a detail not shown here. Equal entries are not always repeated. The source holds several records for some structures; these can differ, active in one and inactive in another. Active and inactive are the calls of the source. Rule for the calls: active = hit-call score of the fitted dose curve at least 0.9, where 1 is the maximum; inactive = score below 0.9.

What was measured:
[1] = read-out: Thrombomodulin, THBD (gene 7056); test: BSK_CASM3C_Thrombomodulin: BioMAP Diversity Plus: CASM3C Assay for Thrombomodulin Biomarker Activity (AID 2283051); settings: primary human coronary artery smooth muscle cells; actives raise or lower the signal;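 note: thrombomodulin protein level measured by ELISA 24 h after dosing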
[2] = read-out: Tissue Factor, F3 (gene 2152); test: BSK_CASM3C_TissueFactor: BioMAP Diversity Plus: CASM3C Assay for Tissue Factor Biomarker Activity (AID 2283052); settings: primary human coronary artery smooth muscle cells; actives raise or lower the signal;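 note: cell surface tissue factor protein level read by ELISA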
[3] = read-out: Interferon-gamma inducible Protein 10 (IP10), CXCL10 (gene 3627); test: BSK_hDFCGF_IP10: BioMAP Diversity Plus: hDFCGF Assay for Interferon-gamma inducible Protein 10 (IP10) Biomarker Activity (AID 2283053); settings: primary human foreskin fibroblasts; actives raise or lower the signal
In short: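 Cells: human dermal foreskin fibroblasts. Exposure: 24 h post-dosing. Detection: IP-10 ELISA, with values expressed against DMSO controls and fitted in both directions.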

[4] = read-out: Urokinase-type plasminogen activator receptor (uPAR), PLAUR (gene 5329); test: BSK_CASM3C_uPAR: BioMAP Diversity Plus: CASM3C Assay for Urokinase-type plasminogen activator receptor (uPAR) Biomarker Activity (AID 2283054); settings: primary human coronary artery smooth muscle cells; actives raise or lower the signal;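 note: cell-surface uPAR protein level quantified by ELISA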
[5] = read-out: Vascular cell adhesion molecule 1 (VCAM1), VCAM1 (gene 7412); test: BSK_CASM3C_VCAM1: BioMAP Diversity Plus: CASM3C Assay for Vascular cell adhesion molecule 1 (VCAM1) Biomarker Activity (AID 2283055); settings: primary human coronary artery smooth muscle cells; actives raise or lower the signal;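 note: VCAM-1 protein level quantified by ELISA on the cells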
[6] = read-out: Collagen III, COL3A1 (gene 1281); test: BSK_hDFCGF_CollagenIII: BioMAP Diversity Plus: hDFCGF Assay for Collagen III Biomarker Activity (AID 2283056); settings: primary human foreskin fibroblasts; actives raise or lower the signal
In short: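 Response relative to DMSO, fitted in both directions, reflects ELISA-measured collagen III in human primary skin fibroblasts 24 h after compound addition.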

[7] = read-out: Epidermal growth factor receptor (EGFR), EGFR (gene 1956); test: BSK_hDFCGF_EGFR: BioMAP Diversity Plus: hDFCGF Assay for Epidermal growth factor receptor (EGFR) Biomarker Activity (AID 2283057); settings: primary human foreskin fibroblasts; actives raise or lower the signal
In short: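 Dosing human primary skin fibroblasts, then measuring surface EGFR by ELISA at 24 h, gives the endpoint; gains and losses relative to DMSO were fitted in both directions.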

[8] = BSK_hDFCGF_Proliferation: Cell Proliferation Assessment in the BioMAP Diversity Plus: hDFCGF Assay (AID 2283059); settings: primary human foreskin fibroblasts;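 note: curves fitted for both rise and fall of signal versus DMSO baseline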
In short: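 Primary human foreskin fibroblasts, sub-confluent; […]; 10% TCA fix, 0.1% SRB stain, A560 total protein. Gain/loss fitted bidirectionally vs DMSO control.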

[9] = read-out: Macrophage colony-stimulating factor (MCSF), CSF1 (gene 1435); test: BSK_hDFCGF_MCSF: BioMAP Diversity Plus: hDFCGF Assay for Macrophage colony-stimulating factor (MCSF) Biomarker Activity (AID 2283060); settings: primary human foreskin fibroblasts; actives raise or lower the signal
In short: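 fibroblasts (human foreskin, primary), 24 h post-dose; M-CSF by ELISA; bidirectional fit, DMSO = baseline.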

[10] = BSK_hDFCGF_SRB: Viability Assessment in the BioMAP Diversity Plus: hDFCGF Assay (AID 2283061); settings: primary human foreskin fibroblasts;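 note: cells exposed to compound for 24 h before the read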
In short: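 SRB-based viability read on primary human skin fibroblasts at 24 h: TCA fixation, 0.1% dye, 560 nm. Gain or loss of signal is fitted against the DMSO negative control.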

[11] = read-out: TIMP metallopeptidase inhibitor 1 (TIMP1), TIMP1 (gene 7076); test: BSK_hDFCGF_TIMP1: BioMAP Diversity Plus: hDFCGF Assay for TIMP metallopeptidase inhibitor 1 (TIMP1) Biomarker Activity (AID 2283062); settings: primary human foreskin fibroblasts; actives raise or lower the signal
In short: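 Bidirectional curve fitting against DMSO baseline yielded this endpoint, based on ELISA detection of TIMP-1 in primary human foreskin fibroblasts exposed to compound for 24 h.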

[12] = read-out: Monokine induced gamma interferon (MIG), CXCL9 (gene 4283); test: BSK_hDFCGF_MIG: BioMAP Diversity Plus: hDFCGF Assay for Monokine induced gamma interferon (MIG) Biomarker Activity (AID 2283063); settings: primary human foreskin fibroblasts; actives raise or lower the signal
In short: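 Endpoint derived by bidirectional fitting relative to DMSO; MIG quantified via ELISA in primary human foreskin fibroblasts harvested 24 h after dosing.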

[13] = read-out: Matrix Metallopeptidase 1 (MMP1), MMP1 (gene 4312); test: BSK_hDFCGF_MMP1: BioMAP Diversity Plus: hDFCGF Assay for Matrix Metallopeptidase 1 (MMP1) Biomarker Activity (AID 2283064); settings: primary human foreskin fibroblasts; actives raise or lower the signal
In short: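 ELISA read-out of MMP1 from human foreskin fibroblasts (primary skin cells), 24 h post-dose. Gain or loss of signal was fitted bidirectionally versus DMSO negative control; cytotoxicity was checked by SRB in parallel cultures.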

[14] = read-out: Vascular cell adhesion molecule 1 (VCAM1), VCAM1 (gene 7412); test: BSK_hDFCGF_VCAM1: BioMAP Diversity Plus: hDFCGF Assay for Vascular cell adhesion molecule 1 (VCAM1) Biomarker Activity (AID 2283065); settings: primary human foreskin fibroblasts; actives raise or lower the signal;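 for AC50: VCAM-1 protein level quantified by ELISA after 24 h chemical exposure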
In short: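 Measured after 24 h chemical treatment of primary human skin fibroblasts, VCAM-1 was detected by ELISA and concentration-response analysed in both directions versus DMSO vehicle.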

[15] = read-out: Plasminogen activator inhibitor-1 (PAI1), SERPINE1 (gene 5054); test: BSK_hDFCGF_PAI1: BioMAP Diversity Plus: hDFCGF Assay for Plasminogen activator inhibitor-1 (PAI1) Biomarker Activity (AID 2283066); settings: primary human foreskin fibroblasts; actives raise or lower the signal
In short: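 Fibroblasts from human foreskin were treated with test chemical. After 24 h, PAI-1 was measured by ELISA. Activity was fitted in both directions relative to DMSO.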

[16] = read-out: Intercellular Adhesion Molecule 1 (ICAM1), ICAM1 (gene 3383); test: BSK_KF3CT_ICAM1: BioMAP Diversity Plus: KF3CT Assay for Intercellular Adhesion Molecule 1 (ICAM1) Biomarker Activity (AID 2283067); settings: primary human keratinocytes with fibroblasts; actives raise or lower the signal
In short: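 Bidirectional curve fitting against a DMSO baseline was applied to ICAM-1 ELISA signal from primary human skin co-cultures harvested 24 h after treatment, with SRB staining of parallel wells for overt cytotoxicity.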

[17] = read-out: Interferon-gamma inducible Protein 10 (IP10), CXCL10 (gene 3627); test: BSK_KF3CT_IP10: BioMAP Diversity Plus: KF3CT Assay for Interferon-gamma inducible Protein 10 (IP10) Biomarker Activity (AID 2283068); settings: primary human keratinocytes with fibroblasts; actives raise or lower the signal
In short: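 In a primary skin co-culture of keratinocytes and fibroblasts, IP-10 is quantified by ELISA at 24 h after dosing. SRB staining of parallel wells monitors overt toxicity. Curves are fitted both directions against DMSO.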

[18] = BSK_KF3CT_SRB: Viability Assessment in the BioMAP Diversity Plus: KF3CT Assay (AID 2283069); settings: primary human keratinocytes with fibroblasts;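 note: total protein by sulforhodamine B staining as a cytotoxicity measure; fitted for both signal gain and loss against DMSO baseline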
In short: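 SRB read-out at 560 nm (0.1% stain, TCA-fixed cells) gauges overt cytotoxicity in a human skin keratinocyte–fibroblast co-culture 24 h post-dosing. Signal change was fitted bidirectionally relative to DMSO control.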

[19] = read-out: Interleukin-1 alpha (IL1a), IL1A (gene 3552); test: BSK_KF3CT_IL1a: BioMAP Diversity Plus: KF3CT Assay for Interleukin-1 alpha (IL1a) Biomarker Activity (AID 2283070); settings: primary human keratinocytes with fibroblasts; actives raise or lower the signal
In short: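 Primary skin co-culture (keratinocytes, foreskin fibroblasts), 24 h exposure; ELISA for IL-1a; bidirectional curve fit vs DMSO.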

[20] = read-out: Interleukin-8 (IL8), CXCL8 (gene 3576); test: BSK_hDFCGF_IL8: BioMAP Diversity Plus: hDFCGF Assay for Interleukin-8 (IL8) Biomarker Activity (AID 2283058); settings: primary human foreskin fibroblasts; actives raise or lower the signal
In short: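 Fibroblast monolayers (human foreskin, hDFCGF) received test chemical for 24 h before ELISA detection of IL-8; either increases or decreases relative to DMSO count as activity.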

Measured: AC50

O=C(O)CCC(F)(F)C(F)(F)C(F)(F)C(F)(F)C(F)(F)C(F)(F)C(F)(F)F
inactive: [1] | [2] | [3] | [4] | [5] | [6] | [7] | [8] | [9] | [10] | [11] | [12] | [13] | [14] | [15] | [16] | [17] | [18] | [19]
active: [10] 2.25 µM

O=C(Cl)C(F)(F)C(F)(F)C(F)(F)C(F)(F)C(F)(F)C(F)(F)F
inactive: [1] | [2] | [3] | [4] | [5] | [6] | [7] | [20] | [8] | [9] | [10] | [11] | [12] | [13] | [14] | [15] | [16] | [17] | [18] | [19]
active: [7] 2.04 µM

C=CC(=O)OCC(F)(F)C(F)(F)C(F)(F)COC(=O)C=C
active: [1] 7.48 µM and 7.64 µM | [2] 7.91 µM | [3] 1.26 µM and 1.32 µM | [4] 48.3 µM and 47.6 µM | [5] 30 µM and 25.8 µM | [6] 5.04 µM and 1.49 µM | [20] 3.92 µM and 4.38 µM | [8] 111 nM and 1.28 µM | [9] 2.55 µM and 1.94 µM | [10] 2.51 µM and 2.73 µM | [11] 2.37 µM and 737 nM | [12] 918 nM and 499 nM | [13] 5.8 µM and 4.94 µM | [14] 2.35 µM and 1.96 µM | [15] 3.85 µM and 3.09 µM | [16] 21.8 µM and 21.3 µM | [17] 28.4 µM and 17.6 µM | [18] 36.6 µM and 41.6 µM | [19] 30 µM and 5.95 µM
inactive: [2] | [7]

O=S(=O)(O)CCC(F)(F)C(F)(F)C(F)(F)C(F)(F)F
not listed: [3] | [6] | [20]
inactive: all other assays above

CN(C(=O)C(F)(F)C(F)(F)C(F)(F)F)[Si](C)(C)C
not listed: [3] | [6]
inactive: all other assays above
